High-throughput results as filed in PubChem.
This excerpt belongs to a sample that is enriched for hits.
DT40 TDP1 CPT – DT40-hTDP1 cell growth loss with CPT; chicken DT40 Tdp1-/-;hTDP1 cells + 20 nM CPT, ATP luminescence, 48 h; Potency, µM (highest dose often 46.2 µM), usual class: inhibitors; 12% of 420,000 active; AID 686979; also: nearly all actives have a fitted effect of over 55% in size
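Cell growth measured by CellTiter-Glo luminescence after a minimum 48 h, 37 C compound exposure with 20 nM CPT in Tdp1-knockout DT40 cells stably expressing hTDP1, seeded 400/well; qHTS titration format.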
ALOX12 inh – inhibitors of human 12S-lipoxygenase ALOX12; P18054; purified 12hLO, xylenol orange hydroperoxide absorbance; Potency, µM (highest dose often 108 µM), actives largely listed as inhibitors; 1.1% of 580,000 active; AID 1671190
Target sequence (P18054 whole entry, looked up): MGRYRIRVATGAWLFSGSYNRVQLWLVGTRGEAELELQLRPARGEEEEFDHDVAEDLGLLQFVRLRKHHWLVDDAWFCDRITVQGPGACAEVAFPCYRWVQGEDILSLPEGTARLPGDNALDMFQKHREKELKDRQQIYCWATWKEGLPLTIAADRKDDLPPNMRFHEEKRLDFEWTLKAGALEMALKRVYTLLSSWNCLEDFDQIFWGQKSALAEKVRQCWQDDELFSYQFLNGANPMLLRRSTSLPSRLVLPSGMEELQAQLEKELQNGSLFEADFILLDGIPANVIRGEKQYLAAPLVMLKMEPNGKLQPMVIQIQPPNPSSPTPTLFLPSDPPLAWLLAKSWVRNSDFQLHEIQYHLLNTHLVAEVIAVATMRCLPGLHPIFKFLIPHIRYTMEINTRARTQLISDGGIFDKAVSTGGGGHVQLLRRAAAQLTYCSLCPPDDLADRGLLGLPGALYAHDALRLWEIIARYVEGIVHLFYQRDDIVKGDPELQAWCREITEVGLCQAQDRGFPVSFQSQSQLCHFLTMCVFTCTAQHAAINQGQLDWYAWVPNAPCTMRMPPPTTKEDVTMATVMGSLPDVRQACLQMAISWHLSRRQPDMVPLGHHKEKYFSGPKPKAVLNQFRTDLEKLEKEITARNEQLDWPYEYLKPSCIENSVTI
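Purified human 12hLO at 150 nM in 25 mM Hepes, 0.01% Triton X-100, pH 7.0, preincubated 15 min at room temperature with compound. Reaction started with 40 uM arachidonic acid, 30 min at room temperature. Hydroperoxide measured by Fe-xylenol orange, 573/405 nm absorbance ratio.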
HT1080 IDH1KD tx – toxicity to HT-1080 IDH1 knockdown cells (counter line) | 2% of 360,000 active | Potency, µM (series often up to 46.1 µM), most hits filed as cytotoxic | HT-1080 IDH1 knockdown viability, ATP luminescence, 48 h
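In this qHTS, HT-1080 cells depleted of IDH1 are exposed for 48 h at 37 °C to compound titrations. Toxicity is scored from CellTiter-Glo luminescence, with DMSO as full viability and medium alone as none.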
TDP1 cell noCPT – qHTS for Inhibitors of human tyrosyl-DNA phosphodiesterase 1 (TDP1): qHTS in cells in absence of CPT | AID 686978, 2013 | 15% of 420,000 active | Potency, µM (series often up to 46.2 µM), most hits filed as inhibitors | DT40 Tdp1-/- hTDP1 cells, no CPT, ATP luminescence, 48 h; also: nearly all actives have a fitted effect of over 55% in size
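Seeded 400 DT40-hTDP1 cells/well (vehicle DMSO, no 20 nM CPT); pinned compounds; ≥48 hr at 37 °C; CellTiter-Glo luminescence as viability measure.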
IL-1B inflam inh – blocks inflammasome-driven IL-1 beta release; THP-1 LPS/ATP IL-1B secretion, AlphaLISA, 16 h; stronger effect = lower value; activity change, % at 57.5 µM; 4.7% of 360,000 active; in the data active = activity change below about -50%; inconclusive = mostly about -30% to -49%
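Secreted IL-1B measured by AlphaLISA bead assay after 16 h compound exposure of THP-1 cells; compounds (final up to 57.5 uM) added 1 h before LPS (250 ng/mL) and ATP (1.25 mM) stimulation; lower signal means less secretion.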
HT1080NT lethal – kills 2HG-producing HT-1080-NT fibrosarcoma cells; HT-1080-NT fibrosarcoma viability, CellTiter-Glo ATP luminescence, 48 h; Potency, µM (doses to about 46.1 µM), most hits filed as cytotoxic; 1.6% of 360,000 active; AID 686970;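 also: NT is the 2HG producing partner of a matched IDH1 knockdown line; nearly all actives have a fitted effect of over 55% in size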
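Fibrosarcoma NT cells, 750 per well in 5% FBS RPMI, were exposed to compound for 48 hours. Viability: CellTiter-Glo luminescence.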
Numbers stand for hits; i = inactive; ? = inconclusive; nt = no result shown; ! = not active in a repeat. Unless noted, calls follow the shape of the dose curve; as a rule, active = well fitted curve in the direction sought with a large enough effect; inconclusive = small, poorly fitted or top-dose-only effect, or another doubt; inactive = no such curve, though single readings can be large; an effect the other way counts as inactive or inconclusive.

SMILES	DT40 TDP1 CPT	ALOX12 inh	HT1080 IDH1KD tx	TDP1 cell noCPT	IL-1B inflam inh	HT1080NT lethal
CC(=O)NCc1ccc(-c2csc(Nc3cccc(C(F)(F)F)c3)n2)o1	nt	10µM	nt	nt	nt	nt
Cc1sc2nc(C3CC3)nc(SCC(=O)N3CCc4ccccc4C3)c2c1C	?	i	i	20.6µM	-75.5	i
C/C(CC(C)C)=N\NC(=O)CC#N	nt	i	nt	nt	nt	nt
Cc1c(Cl)cccc1NC(=O)C(=O)NCC(c1cccnc1)N1CCN(c2ccccc2)CC1 (stereo unspecified)	16.4µM	i	nt	20.6µM	nt	nt
C=C1C(=O)OC2C1C(OC(=O)C(C)=CC)CC(=C)C1C(O)C3OC3(C)C21O (stereo unspecified)	15µM	i	15µM	15µM	-101	i
Oc1cccc(NC(=S)N=Nc2c(O)[nH]c3ccccc23)c1	?	?	?	13µM	i	?
CC1Cc2ccccc2N1CC(=O)Nc1cc(S(=O)(=O)N2CCOCC2)ccc1Cl (stereo unspecified)	?	i	i	23µM	i	i
Oc1ccc(C[C@H]2CN([C@@H](Cc3ccccc3)CN3CCCC3CN3C(=S)NC[C@@H]3Cc3ccccc3)C(=S)N2CC2CCCCC2)cc1 (stereo partly specified)	?	i	i	16.4µM	i	i
COc1cc2c(cc1OC)C(C[C@H]1CN(C(=O)C(=O)O)CC[C@H]1CC(=O)O)=NCC2	nt	i	nt	nt	nt	nt
Cc1ccc(OCC(O)CN2CCN(Cc3ccc4c(c3)OCO4)CC2)cc1C (stereo unspecified)	i	?	i	?	i	i
Nc1nnc(COc2cccc(C(F)(F)F)c2)s1	i	i	i	?	i	i
Cc1ccc(F)cc1S(=O)(=O)NCc1nc(N2CCCC2)c2cccc(C)c2n1	?	i	nt	23µM	nt	nt
CN(C)CC1CCCCC1OC(=O)/C=C/c1ccccc1 (stereo unspecified)	i	i	i	i	?	i
CC(C(=O)Nc1ccccc1C#N)N(C)Cc1ccccc1N1CCCCC1 (stereo unspecified)	nt	i	nt	nt	nt	nt
CCOC(=O)[C@]12CCCC=C1N(CCC1=CCCCC1)C(=O)[C@H](CC(=O)NCC13CC4CC(CC(C4)C1)C3)C2	?	i	?	?	i	?
Fc1ccc(-c2nc3ccc(Br)cn3c2Cc2ccccc2C(F)(F)F)cc1	?	17.8µM	i	?	i	i
C[C@]12CCC(=O)C=C1CCC1C2C(O)C[C@]2(C)C1CC[C@]2(O)C(=O)COC(=O)CCC(=O)O (stereo partly specified)	i	nt	nt	i	nt	nt
OC[C@@H]1CN(Cc2ccccn2)C[C@H]1c1nc(-c2cccnc2)no1	nt	i	nt	nt	nt	nt
CCOC(=O)c1ccc(NC(=O)c2nc[nH]c2C(=O)N[C@@H](CC(C)C)C(=O)OC(C)(C)C)cc1	?	i	i	?	i	i
COc1cccc(OC)c1-c1cc(CCCc2cc(-c3c(OC)cccc3OC)nc3ccccc23)c2ccccc2n1	?	nt	nt	13µM	nt	nt
Cc1ccc(-c2cc(C(=O)N(Cc3ccco3)Cc3cccs3)no2)cc1	nt	i	nt	nt	nt	nt
COc1ccc(NC(=O)N[C@H]2CCN3C(=O)[C@@H](Cc4ccc(Cl)cc4)NC(=O)[C@@H]3C2)cc1	nt	i	nt	nt	nt	nt
CCOc1ccc(-c2c(=O)n(O)c3ccccc3[n+]2[O-])cc1	?	i	i	13µM	i	i
CCc1nc2nc(C)c(NS(=O)(=O)c3cccs3)c(=O)n2[nH]1	i	6.31µM	i	i	i	?
O=C(Nc1ncn[nH]1)c1cccc(S(=O)(=O)N2CCCCC2)c1	nt	i	nt	nt	nt	nt
SMILES	DT40 TDP1 CPT	ALOX12 inh	HT1080 IDH1KD tx	TDP1 cell noCPT	IL-1B inflam inh	HT1080NT lethal
CC(C)Cc1cc(C(=O)Nc2sc3c(c2C#N)CCCC3)no1	i	i	i	i	i	i
O=C1COc2ccc(-c3csc(NCC4CCCO4)n3)cc2N1 (stereo unspecified)	?	44.7µM	i	i	i	i
CC1Cc2ccccc2N1C(=O)CSc1nn2c(=O)c(C(C)(C)C)nnc2s1 (stereo unspecified)	?	i	?	?	-96	?
C=CCCC(=O)NC1CCN(Cc2cccc(C(F)(F)F)c2)CC1	nt	i	nt	nt	nt	nt
COC(=O)c1ccc(OC(=O)c2cc(-c3ccc(OC)cc3)nc3c(C)cc(C)cc23)cc1	nt	i	nt	nt	nt	nt
CC(c1ccco1)N(C(=O)c1ccc(C(F)(F)F)cc1)c1ccccn1 (stereo unspecified)	i	i	i	?	i	i
CCOc1cc(/C=N/NC(=O)c2ccc(O)cc2)ccc1Oc1nc(Cl)ncc1F	21µM	?	i	?	i	i
c1cncc(-c2nc(N3CCOCC3)c3ccccc3n2)c1	?	nt	i	35µM	?	?
